PubChem BioAssay (NCI)
This is part of a sample that, as a whole, favours compounds with a hit. Of some 83,000 tested, about 20% had one in any assay.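 Cell lines were cultured in 96-well plates, exposed to a single compound concentration, and assessed for percent growth 48 hours later.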 Unmarked numbers belong to inactive results. Calls of active or inactive are those of the source. Rule for the calls: active = growth percent below 10; inactive = the rest.

Legend:
Test in all cases: NCI-60 one-dose screen, 48 h (100 = growth as untreated, 0 = no growth, -100 = all killed)
Conditions in all cases: 10 µM unless noted
SK-MEL-2 melanoma = tested on: SK-MEL-2 melanoma
EKVX NSCLC = tested on: EKVX NSCLC
SN12C renal = tested on: SN12C renal
UO-31 renal = tested on: UO-31 renal
TK-10 renal = tested on: TK-10 renal
ACHN renal = tested on: ACHN renal
CAKI-1 renal = tested on: CAKI-1 renal
A498 renal = tested on: A498 renal
CCRF-CEM leukemia = tested on: CCRF-CEM leukemia
MOLT-4 leukemia = tested on: MOLT-4 leukemia

Row | Compound | growth (SK-MEL-2 melanoma) [%] | growth (EKVX NSCLC) | growth (SN12C renal) [%] | growth (UO-31 renal) | growth (TK-10 renal) [%] | growth (ACHN renal) | growth (CAKI-1 renal) | growth (A498 renal) | growth (CCRF-CEM leukemia) [%] | growth (MOLT-4 leukemia)
1 | Cc1cc(=O)oc2cc(OCc3nn4c(Nc5nc6ccccc6s5)c(-c5ccccc5)nc4s3)ccc12 | 108 | 88.4% | 91.4 | 83.6% | 128 | 100% | 79.5% | 91.1% | 40.7 | 97.5%
2 | COCCOc1cc2ncnc(N3CCN(c4ncc(S(=O)(=O)N5CCCCC5)cn4)CC3)c2cc1OCCOC | 105 | 104% | 104 | 78.1% | 106 | 115% | 101% | 92.1% | 84.5 | 91.9%
3 | O=C1Nc2ccc(C(=O)O)cc2/C1=N/c1nnc(Sc2ccccc2)s1 | 112 | 104% | 96.9 | 84.3% | 106 | 98.4% | 85.9% | 86.8% | 99.7 | 105%
4 | COc1cc2ncnc(Nc3ccc(S(=O)(=O)Nc4cc(C)on4)cc3)c2cc1OCCCN1CCN(c2ccc(F)cc2)CC1 | 113 | 109% | 100 | 77.5% | 115 | 97.4% | 87.7% | 91.9% | 103 | 102%
5 | C=C(C)[C@@H]1CC[C@]2(C(=O)O)CC[C@]3(C)[C@H](CC[C@@H]4[C@@]5(C)CCC(NC(=O)c6cccc(OC(C)=O)c6OC(C)=O)C(C)(C)[C@@H]5CC[C@]43C)[C@@H]12 (stereo not given in full) | 14.9 | 2.51% (active) | 12.5 | -39% (active) | 19.7 | 3.98% (active) | 3.74% (active) | -21.9% (active) | 10.4 | 8.43% (active)
6 | CC(C)=CC(=O)OCC(=O)O[C@@H]1C[C@]2(C(C)C)O[C@@]1(C)[C@@H]1CC[C@@H](C)[C@H]1[C@@H]2OC(=O)/C=C/c1ccccc1 | 89 | 84.1% | 39.8 | -64.7% (active) | 95.5 | 4.57% (active) | 12.8% | -79.2% (active) | 78.4 | 79.1%
7 | COc1cc(C2c3cc(OC(C)=O)c(OC)cc3CC3C(=O)OCC32)ccc1OC(C)=O (stereo not given) | 132 | 111% | 93.2 | 78.2% | 122 | 94.3% | 97.1% | 180% | 92.4 | 112%
8 | C=C(C)[C@@H]1CC[C@]2(C(=O)N3CCOCC3)CC[C@]3(C)[C@H](CC[C@@H]4[C@@]5(C)C/C(=C/c6ccncc6)C(=O)C(C)(C)[C@@H]5CC[C@]43C)[C@@H]12 | 72.2 | 60.8% | 62.6 | 52.6% | 91 | 58.4% | 56.8% | 68.9% | 31.7 | 30.3%
9 | Cn1cc(-c2csc(-c3cn(C(=O)OC(C)(C)C)c4ccc(Br)cc34)n2)c2ccnc(Cl)c21 | 96.3 | 87.7% | 93.6 | 96% | 92.9 | 82.8% | 96.4% | 89.6% | 93.1 | 90.9%
10 | COC(=O)CC[C@H](C)[C@H]1CC[C@H]2[C@@H]3CC[C@@H]4CC5(CC[C@]4(C)[C@H]3CC(=O)[C@]12C)Nc1ccccc1NC5=NC(C)(C)C (stereo not given in full) | 90.9 | 87.5% | 87.9 | 88.7% | 97.4 | 86.4% | 59.2% | 63.5% | 54.7 | 54.6%
11 | COc1ccc(C2CC(c3ccc(Nc4nc(Nc5ccccc5)nc(Nc5ccccc5)n4)cc3)=NN2C(C)=O)cc1 (stereo not given) | 68.5 | 132% | 95.7 | 78.3% | 104 | 100% | 105% | 95.5% | 88.6 | 71.2%
12 | COc1ccc(OC)c(/C=N/Nc2ncnc3c2c(C)nn3C)c1 | 105 | 94.8% | 91.4 | 82.9% | 105 | 105% | 98.7% | 64.4% | 103 | 93.9%
13 | COc1ccc(C/C(C)=C(\c2ccc(Cl)cc2)c2ccc(OCCN3CCCCC3)cc2)cc1 | 97 | 102% | 94.3 | 73.9% | 97 | 92.3% | 86.9% | 120% | 90.1 | 75.4%
14 | COc1c(C(=O)Nc2ccc(C)c(Br)c2)ccc2ccccc12 | 102 | 66.3% | 96.8 | 85.5% | 103 | 104% | 71.9% | 91.2% | 91.3 | 73.7%
15 | O=c1c2cnn(-c3ccccc3)c2n2c(CN3CCOCC3)nnc2n1-c1ccccc1 | 79.1 | 102% | 104 | 87.6% | 71.4 | 95.2% | 92.4% | 106% | 96.8 | 100%
16 | O=C(NCCCl)Nc1ncccc1OCc1ccccc1 | 101 | 98.9% | 97 | 94.9% | 88.9 | 110% | 97.9% | 90% | 106 | 95.3%
17 | COc1ccc(C2=Nc3c(N)nc(N)nc3NC(c3cccc(Nc4ccnc5cc(C(F)(F)F)ccc45)c3)C2)cc1 (stereo not given) | 75.5 | 72.3% | 75.7 | 70% | 108 | 96.4% | 60.7% | 84.7% | 53.9 | 24.3%
18 | COc1cc2c(c(OC)c1OC)CCC(c1cccc(C(=O)Nc3cccc(Cl)c3)c1)O2 (stereo not given) | 58.3 | 64.2% | 50 | 40.8% | 70.4 | 65.4% | 84.8% | 6.84% (active) | 37.8 | 30.4%
19 | NNc1nc(-c2cccnc2)nc2c1sc(=S)n2-c1ccccc1 | 68 | 95.1% | 102 | 79.3% | 83.6 | 106% | 97.9% | 124% | 90.5 | 86%
20 | CCSc1nc2scc(C)c2c(=O)[nH]1 | 105 | 97.7% | 99.4 | 88.6% | 110 | 101% | 92.3% | 89.7% | 99.2 | 96%
21 | COc1ccc(/C=N\Nc2nc(SCCC(C)C)nc(-c3ccc(OC)cc3)c2C#N)cc1 | 103 | 44.8% | 32.2 | -41.4% (active) | 11.2 | -41.5% (active) | 17% | 98.5% | 31.4 | 65.1%
22 | O=C(c1ccccc1)c1ccc(C2CCCCC2)cc1 | 110 | 81.9% | 90.7 | 98.2% | 81.5 | 97.1% | 82.2% | 77.9% | 96.2 | 104%
